Records with an inconclusive call do not appear. Calls of active or inactive are those of the source. How the source made its calls, unless noted: active means hit-call score of the fitted dose curve at least 0.9, where 1 is the maximum; inactive means score below 0.9.
How the values were obtained:
[1] = target: human RAR-related Orphan Receptor beta (RORb), RORB (gene 6096) (UniProt Q92753); experiment: ATG_RORb_TRANS: Attagene TRANS-FACTORIAL HepG2 Assay for human RAR-related Orphan Receptor beta (RORb) (AID 2283010; active means hit-call score of the fitted dose curve at least 0.9, where 1 is the maximum)
Chain of human RAR-related Orphan Receptor beta (RORb), RORB (gene 6096) (Q92753 whole entry, looked up, the tested form may be a part): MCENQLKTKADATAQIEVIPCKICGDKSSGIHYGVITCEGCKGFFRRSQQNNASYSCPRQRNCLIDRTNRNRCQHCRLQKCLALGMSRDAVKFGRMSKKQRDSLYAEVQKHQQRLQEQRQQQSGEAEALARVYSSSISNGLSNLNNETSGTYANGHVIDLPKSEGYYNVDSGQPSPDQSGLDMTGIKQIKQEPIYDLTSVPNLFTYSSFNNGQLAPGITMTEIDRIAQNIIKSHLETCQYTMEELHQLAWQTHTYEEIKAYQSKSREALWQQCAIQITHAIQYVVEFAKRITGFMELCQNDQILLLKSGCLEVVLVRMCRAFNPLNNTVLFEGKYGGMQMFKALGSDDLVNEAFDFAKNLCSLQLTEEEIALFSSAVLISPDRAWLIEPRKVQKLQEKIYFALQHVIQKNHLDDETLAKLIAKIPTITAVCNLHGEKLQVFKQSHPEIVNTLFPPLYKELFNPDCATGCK
Procedure, shortened: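 Multiplexed transcription-factor reporter assay: HepG2 cells transiently carrying NR-Gal4/GAL4-UAS constructs, 24 h treatment, mRNA quantified by RT-PCR plus capillary electrophoresis fluorescence; activity scored as induction over DMSO.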

[2] = target: human Retinoid X Receptor beta (RXRb), RXRB (gene 6257) (UniProt P28702); experiment: ATG_RXRb_TRANS: Attagene TRANS-FACTORIAL HepG2 Assay for human Retinoid X Receptor beta (RXRb) (AID 2283013; active means hit-call score of the fitted dose curve at least 0.9, where 1 is the maximum)
Chain of human Retinoid X Receptor beta (RXRb), RXRB (gene 6257) (P28702 whole entry, looked up, the tested form may be a part): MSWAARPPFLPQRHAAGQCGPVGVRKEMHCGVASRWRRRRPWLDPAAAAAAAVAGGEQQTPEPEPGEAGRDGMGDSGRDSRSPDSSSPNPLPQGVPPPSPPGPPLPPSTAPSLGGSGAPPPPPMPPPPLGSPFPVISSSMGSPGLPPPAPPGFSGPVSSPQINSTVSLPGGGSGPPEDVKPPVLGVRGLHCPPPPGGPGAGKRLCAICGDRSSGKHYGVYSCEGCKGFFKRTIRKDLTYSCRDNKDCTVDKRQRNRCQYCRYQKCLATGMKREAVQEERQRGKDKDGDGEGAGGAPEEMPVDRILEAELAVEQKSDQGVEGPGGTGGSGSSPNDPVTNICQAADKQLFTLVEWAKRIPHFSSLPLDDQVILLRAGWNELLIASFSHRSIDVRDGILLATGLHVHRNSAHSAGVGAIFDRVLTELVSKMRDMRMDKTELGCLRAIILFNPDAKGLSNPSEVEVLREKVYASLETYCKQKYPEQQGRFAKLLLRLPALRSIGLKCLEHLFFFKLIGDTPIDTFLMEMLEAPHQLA
Procedure, shortened: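 After a 24 h incubation with test chemical, transfected HepG2 cells carrying NR-Gal4 fusions and GAL4-UAS reporter transcription units yield RNA whose reporter cDNA is FAM-labelled, HpaI-cut and sized by capillary electrophoresis; increases over DMSO are scored.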

[3] = read-out: E-selectin (Homo sapiens) (UniProt P16581); experiment: BSK_3C_Eselectin: BioMAP Diversity Plus: 3C Assay for Eselectin Biomarker Activity (AID 2283015); conditions: primary human endothelial cells (HUVEC); actives raise or lower the signal;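 further: cell surface E-selectin protein quantified by ELISA 24 h after dosing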
Procedure, shortened: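 Human vascular endothelium from umbilical vein is exposed to test chemicals for 24 h. E-selectin levels are read by ELISA and compared with DMSO controls.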

[4] = read-out: Interleukin-1 alpha (IL1a), IL1A (gene 3552); experiment: BSK_BE3C_IL1a: BioMAP Diversity Plus: BE3C Assay for Interleukin-1 alpha (IL1a) Biomarker Activity (AID 2283016); conditions: primary human bronchial epithelial cells; actives raise or lower the signal
Procedure, shortened: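 Measured in human lung primary bronchial epithelial cells: IL-1a by ELISA at 24 h after dosing, with bidirectional fitting against DMSO.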

[5] = read-out: Monocyte Chemoattractant Protein-1 (MCP1), CCL2 (gene 6347); experiment: BSK_3C_MCP1: BioMAP Diversity Plus: 3C Assay for Monocyte Chemoattractant Protein-1 (MCP1) Biomarker Activity (AID 2283017); conditions: primary human endothelial cells (HUVEC); actives raise or lower the signal
Procedure, shortened: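 Endothelial cells from human umbilical vein are dosed with chemical, cultured 24 h, then assayed for MCP-1 by ELISA; both increases and decreases are modelled against DMSO controls.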

[6] = read-out: Monocyte Chemoattractant Protein-1 (MCP1), CCL2 (gene 6347); experiment: BSK_4H_MCP1: BioMAP Diversity Plus: 4H Assay for Monocyte Chemoattractant Protein-1 (MCP1) Biomarker Activity (AID 2283018); conditions: primary human endothelial cells (HUVEC); actives raise or lower the signal
Procedure, shortened: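 Primary human umbilical vein endothelium is exposed to chemical for 24 h before MCP-1 is assayed by ELISA. Concentration-response fitted bidirectionally relative to DMSO.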

[7] = read-out: Interleukin-8 (IL8), CXCL8 (gene 3576); experiment: BSK_3C_IL8: BioMAP Diversity Plus: 3C Assay for Interleukin-8 (IL8) Biomarker Activity (AID 2283020); conditions: primary human endothelial cells (HUVEC); actives raise or lower the signal
Procedure, shortened: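 Using DMSO-treated wells as the baseline, bidirectional curve fitting was applied to ELISA-measured IL-8 from human umbilical vein endothelial cultures sampled 24 h after compound addition.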

[8] = read-out: Monokine induced gamma interferon (MIG), CXCL9 (gene 4283); experiment: BSK_3C_MIG: BioMAP Diversity Plus: 3C Assay for Monokine induced gamma interferon (MIG) Biomarker Activity (AID 2283021); conditions: primary human endothelial cells (HUVEC); actives raise or lower the signal
Procedure, shortened: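 ELISA-measured MIG in dosed HUVEC 3C cultures at 24 h, analysed by bidirectional fitting with DMSO defining baseline activity.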

[9] = target: human Vitamin D Receptor (VDR), VDR (gene 7421) (UniProt P11473); experiment: ATG_VDR_TRANS: Attagene TRANS-FACTORIAL HepG2 Assay for human Vitamin D Receptor (VDR) (AID 2283022; active means hit-call score of the fitted dose curve at least 0.9, where 1 is the maximum)
Chain of human Vitamin D Receptor (VDR), VDR (gene 7421) (P11473 whole entry, looked up, the tested form may be a part): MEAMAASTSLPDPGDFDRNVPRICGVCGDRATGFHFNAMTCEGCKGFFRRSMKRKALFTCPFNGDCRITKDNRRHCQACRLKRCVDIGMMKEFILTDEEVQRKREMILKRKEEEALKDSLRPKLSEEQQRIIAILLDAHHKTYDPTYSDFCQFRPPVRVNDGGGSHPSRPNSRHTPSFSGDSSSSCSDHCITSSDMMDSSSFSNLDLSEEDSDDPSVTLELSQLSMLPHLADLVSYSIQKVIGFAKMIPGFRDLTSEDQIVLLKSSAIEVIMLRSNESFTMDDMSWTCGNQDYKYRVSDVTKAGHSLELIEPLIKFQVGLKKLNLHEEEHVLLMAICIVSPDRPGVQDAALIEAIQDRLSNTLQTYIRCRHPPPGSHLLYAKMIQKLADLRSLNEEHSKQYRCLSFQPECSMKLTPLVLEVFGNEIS
Procedure, shortened: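 Fluorescence of labelled reporter cDNA fragments, resolved by capillary electrophoresis, gives mRNA induction after 24 h treatment of HepG2 cells carrying transfected Gal4-fusion reporter units. Activity is fitted in the positive direction with DMSO as baseline.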

[10] = BSK_3C_SRB: Viability Assessment in the BioMAP Diversity Plus: 3C Assay (AID 2283023); conditions: primary human endothelial cells (HUVEC);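 further: cells read 24 h after compound dosing; fitted both ways against DMSO so a hit may be signal rise or drop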
Procedure, shortened: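 Cells were dosed with chemical, cultured 24 h, fixed with 10% TCA, stained with 0.1% SRB and read at 560 nm. Human umbilical vein endothelium was used; DMSO served as negative control and baseline.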

[11] = read-out: Matrix Metallopeptidase 1 (MMP1), MMP1 (gene 4312); experiment: BSK_BE3C_MMP1: BioMAP Diversity Plus: BE3C Assay for Matrix Metallopeptidase 1 (MMP1) Biomarker Activity (AID 2283024); conditions: primary human bronchial epithelial cells; actives raise or lower the signal
Procedure, shortened: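 In this multiplexed primary-cell system, human bronchial epithelium received chemicals for 24 h before an ELISA for MMP1. Values reflect bidirectional fits normalised to the DMSO baseline.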

[12] = BSK_3C_Vis: BioMAP Diversity Plus: 3C Assay for Morphology Visualization (AID 2283025); conditions: primary human endothelial cells (HUVEC);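 further: fitted both ways so gain or loss versus DMSO counts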
Procedure, shortened: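 Light-microscopy morphology readout, 24 h exposure, human primary umbilical vein endothelium; analysed relative to DMSO with bidirectional fitting.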

[13] = read-out: Pselectin, SELP (gene 6403); experiment: BSK_4H_Pselectin: BioMAP Diversity Plus: 4H Assay for Pselectin Biomarker Activity (AID 2283026); conditions: primary human endothelial cells (HUVEC); actives raise or lower the signal
Procedure, shortened: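 Bidirectional fits against DMSO gave the endpoint. Cells: primary human umbilical vein endothelium, chemical-treated for 24 h before ELISA detection of P-selectin.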

[14] = BSK_4H_SRB: Viability Assessment in the BioMAP Diversity Plus: 4H Assay (AID 2283027); conditions: primary human endothelial cells (HUVEC);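 further: cells exposed to compound for 24 h before staining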
Procedure, shortened: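 HUVEC, 24 h post-dose; 10% TCA fix, 0.1% SRB stain, A560 nm. Total protein = overt cytotoxicity, parallel to biomarker read. Bidirectional fit vs DMSO baseline.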

[15] = BSK_BE3C_SRB: Viability Assessment in the BioMAP Diversity Plus: BE3C Assay (AID 2283028); conditions: primary human bronchial epithelial cells
Procedure, shortened: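 Overt cytotoxicity was assessed as total protein in confluent human primary bronchial epithelial cultures 24 h after chemical addition, using 0.1% sulforhodamine B staining read at 560 nm.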

[16] = read-out: Thrombomodulin, THBD (gene 7056); experiment: BSK_3C_Thrombomodulin: BioMAP Diversity Plus: 3C Assay for Thrombomodulin Biomarker Activity (AID 2283029); conditions: primary human endothelial cells (HUVEC); actives raise or lower the signal
Procedure, shortened: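 In a multiplexed primary-cell system, human umbilical vein endothelium received chemical and was assayed 24 h later for thrombomodulin by ELISA. Parallel cultures were SRB-stained (0.1% SRB after 10% TCA fixation, read at 560 nm) to flag cytotoxicity.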

[17] = target: Retinoic acid receptor RXR-alpha (Homo sapiens) (UniProt P19793); experiment: ATG_RXRa_TRANS: Attagene TRANS-FACTORIAL HepG2 Assay for human Retinoid X Receptor alpha (RXRa) (AID 2283012; active means hit-call score of the fitted dose curve at least 0.9, where 1 is the maximum)
Chain of Retinoic acid receptor RXR-alpha (Homo sapiens) (P19793 whole entry, looked up, the tested form may be a part): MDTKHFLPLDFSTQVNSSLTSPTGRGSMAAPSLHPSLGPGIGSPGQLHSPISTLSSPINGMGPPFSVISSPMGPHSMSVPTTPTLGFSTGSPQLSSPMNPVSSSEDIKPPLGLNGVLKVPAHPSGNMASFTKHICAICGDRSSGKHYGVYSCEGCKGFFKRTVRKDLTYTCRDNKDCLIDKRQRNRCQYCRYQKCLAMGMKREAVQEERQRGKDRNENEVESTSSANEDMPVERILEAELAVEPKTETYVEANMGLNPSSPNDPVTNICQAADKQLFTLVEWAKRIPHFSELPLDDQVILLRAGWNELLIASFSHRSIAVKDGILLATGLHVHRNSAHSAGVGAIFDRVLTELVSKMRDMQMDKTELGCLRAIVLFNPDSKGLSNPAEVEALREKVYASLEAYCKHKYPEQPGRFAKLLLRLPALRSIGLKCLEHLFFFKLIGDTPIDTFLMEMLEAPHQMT
Procedure, shortened: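 Chimeric NR-GAL4 trans-activation in HepG2, 24 h treatment; reporter transcripts quantified by fluorescence on capillary electrophoresis, analysed for upward change from DMSO.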

[18] = target: human Thyroid Receptor alpha (THRa1), THRA (gene 7067) (UniProt P10827); experiment: ATG_THRa1_TRANS: Attagene TRANS-FACTORIAL HepG2 Assay for human Thyroid Receptor alpha (THRa1) (AID 2283014; active means hit-call score of the fitted dose curve at least 0.9, where 1 is the maximum)
Chain of human Thyroid Receptor alpha (THRa1), THRA (gene 7067) (P10827 whole entry, looked up, the tested form may be a part): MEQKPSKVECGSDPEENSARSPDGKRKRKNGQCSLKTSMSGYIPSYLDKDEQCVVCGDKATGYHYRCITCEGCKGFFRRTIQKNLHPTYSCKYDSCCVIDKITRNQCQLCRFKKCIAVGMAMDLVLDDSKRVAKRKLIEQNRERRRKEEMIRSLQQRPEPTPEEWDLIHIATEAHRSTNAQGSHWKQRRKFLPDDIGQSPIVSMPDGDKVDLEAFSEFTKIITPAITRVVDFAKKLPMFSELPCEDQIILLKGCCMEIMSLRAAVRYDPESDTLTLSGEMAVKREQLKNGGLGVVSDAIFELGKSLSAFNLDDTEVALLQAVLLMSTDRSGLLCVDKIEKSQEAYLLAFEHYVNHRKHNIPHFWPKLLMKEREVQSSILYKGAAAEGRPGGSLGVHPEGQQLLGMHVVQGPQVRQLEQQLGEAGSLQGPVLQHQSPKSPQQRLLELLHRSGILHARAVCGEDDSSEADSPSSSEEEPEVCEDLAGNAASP
Procedure, shortened: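 First, HepG2 cells receive multiple GAL4-UAS reporter units and the chimeric receptor. They are then dosed for 24 h, after which RNA is reverse-transcribed, amplified, labelled, HpaI-cut and sized by capillary electrophoresis; gain relative to DMSO is scored.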

[19] = read-out: Human Leukocyte Antigen - DR isotype (HLADR), HLA-DRA (gene 3122); experiment: BSK_3C_HLADR: BioMAP Diversity Plus: 3C Assay for Human Leukocyte Antigen - DR isotype (HLADR) Biomarker Activity (AID 2283019); conditions: primary human endothelial cells (HUVEC); actives raise or lower the signal;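 further: ELISA of cell-surface HLA-DR on HUVEC 24 h after dosing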
Procedure, shortened: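 Endothelial cells from human umbilical vein are treated with test chemical; after 24 h, HLA-DR levels are measured by ELISA. Data are fitted in both directions using DMSO as the baseline.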

[20] = target: human RAR-related Orphan Receptor gamma (RORg), RORC (gene 6097) (UniProt P51449); experiment: ATG_RORg_TRANS: Attagene TRANS-FACTORIAL HepG2 Assay for human RAR-related Orphan Receptor gamma (RORg) (AID 2283011; active means hit-call score of the fitted dose curve at least 0.9, where 1 is the maximum)
Chain of human RAR-related Orphan Receptor gamma (RORg), RORC (gene 6097) (P51449 whole entry, looked up, the tested form may be a part): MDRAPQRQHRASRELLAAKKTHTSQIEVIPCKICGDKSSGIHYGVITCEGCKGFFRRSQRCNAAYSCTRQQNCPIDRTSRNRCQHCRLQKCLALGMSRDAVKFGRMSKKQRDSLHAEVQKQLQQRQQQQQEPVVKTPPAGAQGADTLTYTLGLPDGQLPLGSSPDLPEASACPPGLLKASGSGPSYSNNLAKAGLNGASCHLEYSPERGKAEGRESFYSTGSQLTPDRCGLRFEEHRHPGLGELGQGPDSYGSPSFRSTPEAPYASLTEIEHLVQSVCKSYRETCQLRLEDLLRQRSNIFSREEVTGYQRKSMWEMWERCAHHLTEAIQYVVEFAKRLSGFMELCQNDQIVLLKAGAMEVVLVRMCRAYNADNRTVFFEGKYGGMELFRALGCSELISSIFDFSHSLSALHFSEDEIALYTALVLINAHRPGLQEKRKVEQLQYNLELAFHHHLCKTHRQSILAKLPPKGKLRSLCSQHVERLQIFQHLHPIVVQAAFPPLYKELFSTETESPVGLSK
Procedure, shortened: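 Activity is scored as increase in GAL4-UAS reporter mRNA over DMSO, detected by fluorescent RT-PCR and capillary electrophoresis in HepG2 cells transiently expressing a RORg-Gal4 chimera, 24 h after dosing.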

Measured: AC50

Chain of E-selectin (Homo sapiens) (P16581 whole entry, looked up): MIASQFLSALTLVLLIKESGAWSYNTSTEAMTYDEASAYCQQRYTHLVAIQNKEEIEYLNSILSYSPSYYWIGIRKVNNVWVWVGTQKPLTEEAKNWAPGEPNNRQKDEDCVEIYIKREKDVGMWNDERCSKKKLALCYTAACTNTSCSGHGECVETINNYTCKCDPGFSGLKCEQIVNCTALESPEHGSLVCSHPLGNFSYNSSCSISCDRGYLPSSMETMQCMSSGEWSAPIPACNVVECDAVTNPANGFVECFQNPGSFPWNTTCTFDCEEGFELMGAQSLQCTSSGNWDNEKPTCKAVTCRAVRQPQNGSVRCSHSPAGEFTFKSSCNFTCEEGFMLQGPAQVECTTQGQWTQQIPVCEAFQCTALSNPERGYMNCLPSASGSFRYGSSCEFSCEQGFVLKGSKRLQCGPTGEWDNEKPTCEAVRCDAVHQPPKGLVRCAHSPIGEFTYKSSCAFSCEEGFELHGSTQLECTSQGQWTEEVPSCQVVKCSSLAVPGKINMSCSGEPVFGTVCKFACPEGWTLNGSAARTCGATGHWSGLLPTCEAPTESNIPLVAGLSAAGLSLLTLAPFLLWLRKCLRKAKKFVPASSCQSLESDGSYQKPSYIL

OC[C@H]1O[C@@H]2O[C@H]3[C@H](O)[C@@H](O)[C@@H](O[C@H]4[C@H](O)[C@@H](O)[C@@H](O[C@H]5[C@H](O)[C@@H](O)[C@@H](O[C@H]6[C@H](O)[C@@H](O)[C@@H](O[C@H]7[C@H](O)[C@@H](O)[C@@H](O[C@H]1[C@H](O)[C@H]2O)O[C@@H]7CO)O[C@@H]6CO)O[C@@H]5CO)O[C@@H]4CO)O[C@@H]3CO
inactive: [1] | [2] | [3] | [4] | [5] | [6] | [7] | [8] | [9] | [10] | [11] | [12] | [13] | [14] | [15] | [16]

OC[C@H]1O[C@@](CO)(O[C@H]2O[C@H](CO)[C@@H](O)[C@H](O)[C@H]2O)[C@@H](O)[C@@H]1O
inactive: [1] | [2] | [3] | [4] | [5] | [6] | [7] | [8] | [10] | [11] | [12] | [13] | [14] | [15] | [16]

O=C(O)c1cccc(C(=O)O)c1
inactive: [17] | [18] | [3] | [4] | [5] | [6] | [19] | [7] | [8] | [10] | [11] | [12] | [13] | [14] | [15] | [16]

COCc1nnc(-c2ccc[n+]([O-])c2)n1-c1c(Cl)c(Cl)cc2[nH]c(=O)c(=O)[nH]c12
inactive: [20] | [17] | [3] | [4] | [5] | [6] | [19] | [7] | [8] | [10] | [11] | [12] | [13] | [14] | [15] | [16]

CCCCCCCCCC
inactive: [20] | [17] | [2] | [3] | [4] | [5] | [6] | [7] | [8] | [9] | [10] | [11] | [12] | [13] | [14] | [15] | [16]

Cc1ccc(S(=O)(=O)NC(=O)NN2CCCCCC2)cc1
inactive: [1] | [2] | [3] | [4] | [5] | [6] | [7] | [8] | [9] | [10] | [11] | [12] | [13] | [14] | [15] | [16]

CC(C)CCCCCCOC(=O)C1CCCCC1C(=O)OCCCCCCC(C)C (stereo not given)
inactive: [1] | [18] | [3] | [4] | [5] | [6] | [7] | [8] | [9] | [10] | [11] | [12] | [13] | [14] | [15] | [16]

CCCC(CCC)C(=O)O
inactive: [1] | [2] | [3] | [4] | [5] | [6] | [19] | [7] | [8] | [9] | [10] | [11] | [12] | [13] | [14] | [15] | [16]

CCCCCCCC/C=C\CCCCCCCC(=O)OC[C@@H](O)[C@H]1OC[C@H](O)[C@H]1O
inactive: [20] | [2] | [18] | [3] | [4] | [5] | [6] | [19] | [7] | [8] | [9] | [10] | [11] | [12] | [13] | [14] | [15] | [16]

O=C(NO)C1(NS(=O)(=O)c2ccc(Oc3ccc(F)cc3)cc2)CCOCC1
inactive: [20] | [17] | [18] | [3] | [4] | [5] | [6] | [7] | [8] | [9] | [10] | [11] | [12] | [13] | [14] | [15] | [16]

CCc1cccc(CC)c1N
inactive: [20] | [18] | [3] | [4] | [5] | [6] | [7] | [8] | [10] | [11] | [12] | [13] | [14] | [15] | [16]
active: [2] 100 µM

c1ccc2ncccc2c1
inactive: [20] | [3] | [4] | [5] | [6] | [7] | [8] | [10] | [11] | [12] | [13] | [14] | [15] | [16]

CC[C@H](C)C(=O)O[C@H]1C[C@H](O)C=C2C=C[C@H](C)[C@H](CC[C@@H](O)C[C@@H](O)CC(=O)O)[C@H]21
inactive: [20] | [2] | [18] | [3] | [4] | [5] | [6] | [19] | [7] | [8] | [9] | [10] | [11] | [12] | [13] | [14] | [15] | [16]

OCC(CO)(CO)CO
inactive: [20] | [17] | [2] | [18] | [3] | [4] | [5] | [6] | [19] | [7] | [8] | [9] | [10] | [11] | [12] | [13] | [14] | [15] | [16]

CC1(C)C(=O)N(Cl)C(=O)N1Cl
inactive: [20] | [3] | [4] | [5] | [6] | [7] | [8] | [10] | [11] | [12] | [13] | [14] | [15] | [16]

Reference: PubChem BioAssay (EPA / NIEHS)
